Results published in PubChem BioAssay (NCATS).
Several values for one entry are separate records, joined by “and”; a condition that tells them apart may be missing. Equal values may be shown once. Records with an inconclusive call do not appear. Activity calls are given as the source filed them. Unless noted, calls come from the whole dose curve; as a rule, active = well fitted curve in the direction sought with a large enough effect; inconclusive = small, poorly fitted or top-dose-only effect, or another doubt; inactive = no such curve, though single readings can be large; an effect the other way counts as inactive or inconclusive.

What was measured:
[1] = test system: Zika virus NS2B-NS3 protease (unlinked complex); test: Primary screen GU Rhodamine qHTS for Zika virus inhibitors: Unlinked NS2B-NS3 protease assay (AID 1347159); note: % is set by controls: 0 for no effect and ±100 for the full control effect; nearly all actives have a fitted effect of over 60% in size
Summary of the method: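 Unlinked NS2B/NS3, 25 nM; Rhod110 peptide, 1.5 microM; compounds, up to 114 microM. Reaction run 15 min at RT in 10 mM Tris-HCl pH 8.0, 0.01% Tween 20; kinetic fluorescence change fitted with a 4-parameter Hill model.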

[2] = test system: Zika virus NS2B-NS3 protease (linked construct); test: Primary screen NINDS Rhodamine qHTS for Zika virus inhibitors (AID 1347160); note: % is set by controls: 0 for no effect and ±100 for the full control effect; nearly all actives have a fitted effect of over 55% in size
Summary of the method: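 Single-chain NS2B-NS3 protease, 25 nM, pH 8.0; compounds preincubated 15 min. Activity: Rhodamine110 release from 1.5 microM substrate over 15 min, room temperature, data fitted to 4-parameter Hill.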

[3] = target: Calcium and integrin-binding protein 1 (Homo sapiens) (UniProt Q99828); test: Primary qHTS for Identification of Calcium Integrin Binding Protein 1 (CIB1) Competitor (AID 1508620);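 note: GST tagged CIB1 binding a fluorescein labelled alphaIIb integrin peptide tracer; top concentration of the series differs between compounds; % is set by controls: 0 for no effect and ±100 for the full control effect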
Chain of Calcium and integrin-binding protein 1 (Homo sapiens) (Q99828 whole entry, looked up): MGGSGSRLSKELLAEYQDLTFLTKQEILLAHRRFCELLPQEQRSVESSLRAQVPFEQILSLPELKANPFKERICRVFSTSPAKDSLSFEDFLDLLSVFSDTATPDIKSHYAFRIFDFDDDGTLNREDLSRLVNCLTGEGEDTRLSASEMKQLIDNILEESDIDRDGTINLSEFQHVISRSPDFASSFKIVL
Summary of the method: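 Fluorescence polarization competition: CIB1-GST (1 uM final) preincubated with compound 15 min at room temperature, then FITC-labeled alphaIIb peptide (100 nM final) added for another 15 min. Polarization read at Ex 480/Em 540.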

[4] = Primary qHTS for inhibitors of nuclear receptor binding SET domain protein 2 (NSD2) in an isogenic RCH-ACV NSD2 p.E1099K mutant (9B) (AID 1645876); note: potency is the fitted concentration of half-maximal effect; nearly all actives have a fitted effect of over 70% in size
[5] = Primary qHTS for inhibitors of nuclear receptor binding SET domain protein 2 (NSD2) in an RCH-ACV wild type WT cells (2C) (AID 1645877); note: potency is the fitted concentration of half-maximal effect; nearly all actives have a fitted effect of over 70% in size
[6] = target: Glutathione peroxidase 1 (Homo sapiens) (UniProt P07203); test: Primary qHTS Assay for Inhibitors of Recombinant Selenoprotein Glutathione Peroxidase 1 (GPX1) (AID 1845191); note: nearly all actives have a fitted effect of over 65% in size; note: potency is the fitted concentration of half-maximal effect; for activity, negative = inhibition: % is set by controls: 0 for no effect and ±100 for the full control effect
Chain of Glutathione peroxidase 1 (Homo sapiens) (P07203 whole entry, looked up): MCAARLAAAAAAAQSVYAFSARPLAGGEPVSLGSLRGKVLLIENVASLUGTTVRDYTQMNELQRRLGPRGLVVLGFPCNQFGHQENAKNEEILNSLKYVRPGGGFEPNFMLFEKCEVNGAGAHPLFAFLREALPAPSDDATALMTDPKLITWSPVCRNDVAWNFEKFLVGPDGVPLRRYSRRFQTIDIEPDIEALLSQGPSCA
Summary of the method: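 GPX1 10 nM, GR 100 nM, GSH 1 mM, NADPH 0.5 mM, CHP 0.5 mM (final). 30-min cpd preincubation, RT. Ex340/Em450 read t=0, t=15 min.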

[7] = target: Phospholipid hydroperoxide glutathione peroxidase GPX4 (Homo sapiens) (UniProt P36969); test: Primary qHTS Assay for Inhibitors of Recombinant Selenoprotein Glutathione Peroxidase 4 (GPX4) (AID 1845192); conditions: outcome: dose series up to 50 µM unless noted; note: nearly all actives have a fitted effect of over 65% in size; note: potency is the fitted concentration of half-maximal effect; for activity change, negative = inhibition: % is set by controls: 0 for no effect and ±100 for the full control effect
Chain of Phospholipid hydroperoxide glutathione peroxidase GPX4 (Homo sapiens) (P36969 whole entry, looked up): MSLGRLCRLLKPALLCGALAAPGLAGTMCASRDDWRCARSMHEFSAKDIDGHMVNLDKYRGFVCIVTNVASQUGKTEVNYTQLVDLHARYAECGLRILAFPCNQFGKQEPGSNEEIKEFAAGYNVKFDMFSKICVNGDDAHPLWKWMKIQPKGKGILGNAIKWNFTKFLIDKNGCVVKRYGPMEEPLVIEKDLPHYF
Summary of the method: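 qHTS, GR-coupled: GPX4 200 nM + cpd 30 min RT → GSH 1 mM, NADPH 0.5 mM, GR 100 nM → CHP 0.5 mM start; fluor 340/450 at t0 and t15 min; no-enzyme wells as control.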

[8] = target: Luciferin 4-monooxygenase (Photinus pyralis) (UniProt P08659); test: Primary firefly luciferase (FLuc) qHTS assay for identification of artifact compounds. (AID 1845220); note: nearly all actives have a fitted effect of over 60% in size;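 for activity change, negative = inhibition: plate controls were DMSO vehicle for no effect and no enzyme for full effect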
Summary of the method: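 Reaction readout was CCD-imaged luminescence, taken 5 min after adding 10 nM purified firefly enzyme to compound-treated wells holding 10 uM luciferin and ATP in pH 7.6 buffer.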

[9] = Primary fluorescence-based thiol-reactive (MSTI) qHTS assay for identification of artifact compounds. (AID 1845221);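 note: thiol-reactive compounds lower the probe fluorescence signal; nearly all actives have a fitted effect of over 65% in size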
Summary of the method: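 Compounds were incubated 1 h at room temperature in the dark with the MSTI probe (4 uM) in PBS pH 7.4, 2% DMSO. Signals were normalized between Acetyl-MSTI and MSTI.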

[10] = test system: Nanoluciferase (engineered Oplophorus gracilirostris luciferase); test: Primary Nanoluciferase (NLuc) qHTS assay for identification of artifact compounds. (AID 1845222);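 note: NLuc secreted into diluted conditioned medium of S16 cells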
Summary of the method: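 Concentration-response data were obtained by luminescence after 5 min with Nano-Glo substrate at 1:100. The enzyme was diluted S16 NLuc-expressing cell medium, preincubated with compound for 15 min at RT. Curves were fitted with a 4-parameter Hill model.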

[11] = Primary redox qHTS assay for identification of artifact compounds. (AID 1845223);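 note: 0% = DMSO and 100% = reference compound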
Summary of the method: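 Redox-cycling detection via DTT (250 uM final) oxidation coupled to Amplex Red (25 uM)/HRP (250 mU/mL) in HBSS. 15 min preincubation plus 30 min after DTT, room temperature. Ex/Em 525/598 nm; 4-parameter Hill fit against DMSO and 10 uM DA3003.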

[12] = test system: HeLa; test: Primary qHTS to identify gynecologic anti-cancer compounds using libraries of approved drugs and bioactive compounds (AID 1345084); conditions: Gynecologic cancer cell panel viability, ATPlite luminescence, 48 h; series mostly up to 57.5 µM; note: nearly all actives have a fitted effect of over 55% in size; note: potency is the fitted concentration of half-maximal effect; for activity change, negative = cytotoxicity: % is set by controls: 0 for no effect and ±100 for the full control effect
Summary of the method: (§1)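 Luminescence from the ATPlite ATP-monitoring reagent indicates viable cell number; lower signal means cytotoxicity. Cells received compound 16 h after seeding and were exposed for 48 h across five concentrations.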

[13] = test system: Hek293T; test: as above; conditions: Gynecologic cancer cell panel viability, ATPlite luminescence, 48 h, control line for the selectivity index; series mostly up to 57.5 µM
Summary of the method: as §1

[14] = test system: Tov-21-G; test: as above; conditions: Gynecologic cancer cell panel viability, ATPlite luminescence, 48 h; series mostly up to 57.5 µM
Summary of the method: as §1

[15] = test system: Tov112D; test: as above; conditions: Gynecologic cancer cell panel viability, ATPlite luminescence, 48 h; series mostly up to 57.5 µM
Summary of the method: as §1

[16] = P-glycoprotein substrates identified in KB-8-5-11 adenocarcinoma cell line, qHTS therapeutic library screen (AID 1346987); note: nearly all actives have a fitted effect of over 65% in size; note: potency is the fitted concentration of half-maximal effect
Summary of the method: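 Luminescence from CellTiter-Glo, read 5 min after addition, quantified survival of KB-8-5-11 (P-gp-overexpressing) cells exposed to compounds for 72 h. AC50 was derived from concentration-response curves.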

[17] = qHTS drug screen for cell cycle checkpoint inhibitors in PARPi-resistant BRCA-mutant ovarian cancer cell lines. (AID 1963452; calls by dose curve); conditions: PEO1/OlaR viability, CellTiter-Glo luminescence, 96 h, stronger effect = lower value
Summary of the method: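 PEO1, PEO4 and PEO1/OlaR ovarian cancer cells, 600 per well, exposed 96 h at 37C to a dilution series. Viability read by CellTiter-Glo luminescence, normalized to DMSO and empty wells; activity summarized as Z-AUC.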

[18] = test system: JEG-3; test: Primary qHTS to identify gynecologic anti-cancer compounds using libraries of approved drugs and bioactive compounds (AID 1345084); conditions: Gynecologic cancer cell panel viability, ATPlite luminescence, 48 h; series mostly up to 57.5 µM; note: nearly all actives have a fitted effect of over 55% in size; note: potency is the fitted concentration of half-maximal effect
Summary of the method: as §1

[19] = Drug repurposing screens with cells derived from glioblastoma tumor samples (AID 1345199); conditions: GBM patient neurospheres viability, ATP luminescence, 48 h; note: % is set by controls: 0 for no effect and ±100 for the full control effect; nearly all actives have a fitted effect of over 40% in size
Summary of the method: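 Primary testing used CD133+ neurospheres from four GBM patients, seven concentrations, 48 h exposure and ATP-based viability; confirmation added three slower-growing patient lines.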

[20] = measured here: PEO1 parental Z-AUC

CC(C)COc1ccc(CNC(=O)N(Cc2ccc(F)cc2)C2CCN(C)CC2)cc1
active: Potency [4] 20.5 µM | Potency [5] 18.3 µM
inactive: Potency [1] | Potency [2] | outcome [3] | Potency [6] | Potency [7] | Potency [8] | Potency [9] | Potency [10] | Potency [11] | Potency [12] | Potency [13] | Potency [14] | Potency [15]

CC1(C)CC[C@]2(C(=O)OC3OC(CO)C(O)C(O)C3O)CC[C@]3(C)C(=CCC4[C@@]5(C)CC[C@H](OC6OC(C(=O)O)C(O)C(O)C6O)C(CO)(CO)C5CC[C@]43C)[C@@H]2C1 (some centres undefined)
active: Potency [4] 0.869 µM | Potency [5] 0.435 µM
inactive: outcome [16] inactive [at 9.29 µM] | Potency [1] | Potency [2] | outcome [3] | Potency [6] | Potency [7] | activity change, negative = inhibition [8] 0.233% [at 11.6 µM] | activity change, negative = thiol reactive [9] 84.5% [at 11.5 µM] | activity, negative = inhibition [10] -2.38% [at 11.6 µM] | redox activity (% of DA3003) [11] 7.5% [at 11.5 µM] | activity change, negative = cytotoxicity [12] -15.8% [at 11.6 µM] | activity change, negative = cytotoxicity [13] -26.5% [at 11.6 µM] | activity change, negative = cytotoxicity [14] -29.8% [at 11.6 µM] | activity change, negative = cytotoxicity [15] -7.53% [at 11.6 µM]

FC(F)(F)c1ccc(CNc2ccc(Cc3c[nH]c4ncccc34)cn2)cc1
inactive: Potency [1] | Potency [2] | outcome [3] | Potency [6] | Potency [7] | Potency [8] | Potency [9] | Potency [10] | Potency [11] | Z-AUC [17] -0.674 | Potency [18] | Potency [14]
active: Potency [4] 16.3 µM and 10.5 µM | Potency [5] 14.5 µM and 8.33 µM
-0.926: Z-AUC ([17]; measured here: PEO4 Z-AUC)
-1.25: Z-AUC [17, 20]

CC(=O)Nc1nc2c(Oc3cc(-c4ccc(C(F)(F)F)cc4)ncn3)cccc2s1
active: Potency [4] 6.49 µM | Potency [5] 4.09 µM | Potency [14] 22.4 µM
inactive: Potency [1] | Potency [6] | Potency [7] | Potency [8] | Potency [9] | Potency [10] | Potency [11] | Potency [18] | Potency [15]

O=C(C1=CCN2c3c(cccc31)OC[C@H]2CN1CCOCC1)c1cccc2ccccc12
inactive: Potency [1] | Potency [2] | outcome [3] | Potency [6] | Potency [7] | Potency [8] | Potency [9] | Potency [10] | Potency [13] | Potency [18]

COc1ccccc1-c1cc(Nc2cccc(CS(N)(=O)=O)c2)ncn1
inactive: Potency [16] | Potency [1] | Potency [2] | outcome [3] | Potency [6] | Potency [7] | Potency [8] | Potency [9] | Potency [10] | Potency [11]
active: Potency [4] 4.09 µM | Potency [5] 2.9 µM | Potency [12] 22.4 µM | Potency [13] 20 µM

Cn1cnc(-c2nccc3c(=O)[nH]c(OCCCC(F)(F)F)nc23)c1
inactive: Potency [2] | Potency [8] | Potency [9] | Potency [10] | Potency [11] | Potency [12] | Potency [15]
active: Potency [4] 2.9 µM | Potency [5] 2.58 µM | Potency [6] 8.06 µM | Potency [7] 22.7 µM

CC[C@]1(O)C[C@H]2CN(CCC3C(=Nc4ccccc43)[C@@](C(=O)OC)(c3cc4c(cc3OC)N(C)[C@H]3[C@@](O)(C(N)=O)[C@H](O)[C@]5(CC)C=CCN6CC[C@]43[C@@H]65)C2)C1 (some centres undefined)
active: Potency [4] 0.0515 µM | Potency [5] 0.023 µM | Potency [12] 0.398 µM | Potency [18] 0.1 µM | Potency [14] 0.316 µM | Potency [15] 0.1 µM
inactive: Potency [2] | outcome [3] | Potency [7] | Potency [8] | Potency [10]

CN(C)CCCCCCNC(=O)c1cccc(-c2cc(O)c3ncccc3c2)c1
active: Potency [16] 8.2 µM | Potency [4] 11.5 µM
inactive: Potency [2] | Potency [6] | Potency [7] | Potency [8] | Potency [10] | Potency [12] | Potency [18]

C=C(C)C(=O)O[C@H]1[C@H]2C(=C)C(=O)O[C@@H]2C[C@@H](C)[C@@H]2O[C@@H]2C(=O)[C@](C)(O)[C@@H]1OC(C)=O
inactive: Potency [2] | outcome [3] | Potency [6] | Potency [7] | Potency [8] | Potency [10] | Potency [11] | Potency [12] | Potency [15]
active: Potency [4] 2.82 µM | Potency [5] 1.42 µM | Potency [13] 10 µM

COC(=O)/C=C/C(=O)N(O)CCCCNCc1ccc(COC(=O)Nc2cccc3ccccc23)cc1
0.131: Z-AUC ([17]; measured here: PEO4 Z-AUC)
0.0181: Z-AUC [17, 20]
active: Potency [4] 9.34 µM
inactive: Potency [1] | Potency [2] | outcome [3] | Potency [6] | Potency [7] | Potency [8] | Potency [9] | Potency [10] | Potency [11] | Z-AUC [17] 0.336 | Potency [12] | Potency [18] | Potency [14] | Potency [15]

O=C(Nc1ncc(SCCN2CCCC2)s1)C1(c2ccc(S(=O)(=O)C3CC3)cc2)CC1C1CCCCC1 (centres undefined)
inactive: Potency [2] | outcome [3] | Potency [6] | Potency [7] | Potency [8] | Potency [9] | Potency [10] | Potency [11] | Potency [12] | Potency [13] | Potency [18] | Potency [14] | Potency [15]
active: Potency [4] 16.3 µM | Potency [5] 12.9 µM

CCOC(=O)CN[C@@H](C(=O)N1CC[C@H]1C(=O)NCc1ccc(/C(N)=N/O)cc1)C1CCCCC1
inactive: Potency [6] | Potency [7] | activity, negative = cell killing ([19]; at 45.9 µM (top of the series), tumour line B) -9.76% | activity, negative = cell killing ([19]; at 45.9 µM (top of the series), tumour line D) -14.5% | activity, negative = cell killing ([19]; at 46 µM (top of the series), tumour line A) -18.3% | activity, negative = cell killing ([19]; at 46.1 µM (top of the series), tumour line C) -15.2%
